Screening data deposited in PubChem BioAssay by National Center for Advancing Translational Sciences (NCATS).
HT1080 IDH1KD tx = qHTS for induction of synthetic lethality in tumor cells producing 2HG: qHTS for the HT-1080-IDH1KD cell line; Potency, µM (titrated, usually from 46.1 µM), inactives show top-dose activity, negative = toxicity, hits mostly cytotoxic; HT-1080 IDH1 knockdown viability, ATP luminescence, 48 h; 360,000 tested, 2% active;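 further: potency means the concentration at half of the fitted maximal effect; 0% = DMSO wells and -100% = cell-free medium wells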
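Cytotoxicity counter-line: IDH1KD HT-1080, 48 h, CellTiter-Glo. Curves classed by r2, magnitude and activity.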
DT40 TDP1 CPT = qHTS for Inhibitors of human tyrosyl-DNA phosphodiesterase 1 (TDP1): qHTS in cells in presence of CPT; Potency, µM (doses to about 46.2 µM), for inactives: top-dose activity change, negative = growth inhibition, hits mostly inhibitors; 420,000 tested, 12% active; AID 686979, 2013; chicken DT40 Tdp1-/-;hTDP1 cells + 20 nM CPT, ATP luminescence, 48 h; further: potency means the concentration at half of the fitted maximal effect; nearly all actives have a fitted effect of over 55% in size
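Chicken DT40 Tdp1-/- cells stably complemented with human TDP1 were seeded at 400 cells/well in medium containing 20 nM camptothecin, exposed to pin-transferred compounds, and grown at 37 °C for at least 48 hr. Viability was read as ATP luminescence.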
TDP1 cell noCPT = qHTS for Inhibitors of human tyrosyl-DNA phosphodiesterase 1 (TDP1): qHTS in cells in absence of CPT; 420,000 tested, 15% active; DT40 Tdp1-/- hTDP1 cells, no CPT, ATP luminescence, 48 h; Potency, µM (titrated, usually from 46.2 µM), for inactives: at the highest dose activity change, negative = growth inhibition, hits mostly inhibitors; further: potency means the concentration at half of the fitted maximal effect; nearly all actives have a fitted effect of over 55% in size
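Growth kinetics read by CellTiter-Glo luminescence after ≥48 hr at 37 °C. Cells: DT40 Tdp1-/- stably carrying human TDP1, 400 per well, compound exposure in the absence of CPT (DMSO vehicle).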
HT1080NT lethal = qHTS for induction of synthetic lethality in tumor cells producing 2HG: qHTS for the HT-1080-NT fibrosarcoma cell line; Potency, µM (series often up to 46.1 µM), for inactives: at the top dose activity, negative = less viability, hits mostly cytotoxic; HT-1080-NT fibrosarcoma viability, CellTiter-Glo ATP luminescence, 48 h; 360,000 tested, 1.6% active; AID 686970, 2013;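 further: NT is the 2HG producing partner of a matched IDH1 knockdown line; potency means the concentration at half of the fitted maximal effect; 0% = DMSO-treated cells and -100% = media-only wells without cells; nearly all actives have a fitted effect of over 55% in size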
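Viability of the 2HG-overproducing fibrosarcoma line after 48 hours of compound exposure at 37 degrees C was determined by luminescence with CellTiter-Glo, and concentration-effect curves were then fitted and categorized.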
IL1B secr inh = qHTS for Inhibitors of Inflammasome Signaling: IL-1-beta AlphaLISA Primary Screen | activity change, % at 57.5 µM | 360,000 tested, 4.7% active | THP-1 LPS/ATP IL-1B secretion, AlphaLISA, 16 h; active compounds read low | AID 743279, 2014; in the data active means activity change below about -50%; inconclusive means mostly about -30% to -49%
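Secreted IL-1B measured by AlphaLISA bead assay after 16 h compound exposure of THP-1 cells; compounds (final up to 57.5 uM) added 1 h before LPS (250 ng/mL) and ATP (1.25 mM) stimulation; lower signal means less secretion.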
* = called active by the depositor; i = inactive; ? = inconclusive; . = no result shown; [ ] = another dose, or the depositor's remark. In the library only some 19% were active in any assay of this set; here they are far more common. Unless noted, the call rests on the fitted dose curve; in most records, active means well fitted curve in the direction sought with a large enough effect; inconclusive means small, poorly fitted or top-dose-only effect, or another doubt; inactive means no such curve, though single readings can be large; an effect the other way counts as inactive or inconclusive. Unless noted, on the % scale 0 is the no-effect control and ±100 the full control effect.

SMILES	HT1080 IDH1KD tx	DT40 TDP1 CPT	TDP1 cell noCPT	HT1080NT lethal	IL1B secr inh
CCOc1ccc(N(CC(=O)NCCSc2ccccn2)S(=O)(=O)c2ccc(Cl)cc2)cc1	-5%	?	?	-11%	5
CC(=O)N1CCSc2ccc(S(=O)(=O)Nc3cccc(C)c3)cc21	-23%	18µM*	13µM*	-7%	14
Cc1nnsc1S(=O)c1ccc(F)cc1 (stereo unspecified)	13%	-8%	15%	17%	-50*
CCOC(=O)c1c(NC(=O)c2cc(-c3ccc(Br)cc3)on2)sc(C)c1C	.	-4%	2%	.	.
O=C(c1ccc(COc2ccc3ccccc3c2)o1)N1N=C(C(F)F)CC1(O)C(F)F (stereo unspecified)	?	?	21µM*	?	-1
CCNc1ncc2nc(-c3cccs3)c(=O)n(C)c2n1	.	7%	2%	.	.
CCCCCC(=O)Nc1cc(S(=O)(=O)N2CCCCC2)ccc1N1CCOCC1	0%	-28%	?	-1%	-1
CC(C)CN(CC(C)C)C(=O)CS(=O)(=O)Cc1ccccc1	0%	-22%	-20%	-2%	-10
Cc1ccc(C)c(N2CCN(C(=O)CCc3nc(-c4ccc(Cl)cc4)no3)CC2)c1	4%	8%	-4%	3%	14
CC(C)Cc1nc2cc(NS(=O)(=O)N(C)C)cc(C(=O)N3CCOc4ccccc4C3)c2n1C	.	-2%[9.04 µM]	-15%	.	.
Cc1c(C(=O)NC(=S)Nc2ccc(NC(=O)c3cccs3)cc2)cccc1[N+](=O)[O-]	-11%[9.24 µM]	?	13µM*	?	14
OC(c1ccc(F)cc1)c1nc(-c2csc3ccccc23)cs1 (stereo unspecified)	-19%	18µM*	26µM*	?	-19
Cc1cc(C)n2nc(C(=O)OCC(=O)c3c[nH]c4ccccc34)nc2n1	-3%	-4%	9%	5%	31
Cc1cc(C)c(S(=O)(=O)c2ccccc2C(C)C)c(=O)[nH]1	-4%	1%	3%	4%	18
Cc1cscc1-c1cc2nc(NCCCN(C)C)n(C)c(=O)c2s1	?	16µM*	?	?	?
COc1ccc(/C=C/C(=O)Nc2nc3n(n2)C(c2ccccc2)C=C(c2ccccc2)N3)cc1 (stereo unspecified)	.	7.3µM*	5.8µM*	.	.
Cc1cc(C)c(/C=C/c2onc(C)c2S(=O)(=O)N2CCC(C(=O)N3CCN(c4ccccc4)CC3)CC2)c(C)c1	.	16µM*	13µM*	.	.
CCN(CC)S(=O)(=O)c1ccc(N2CCCCS2(=O)=O)cc1	.	-15%	-23%	.	.
COc1ccc(S(=O)(=O)NCCc2nnc3ccc(SCC(=O)Nc4cc(C)cc(C)c4)nn23)cc1	.	21µM*	?	.	.
COc1ccc(/C=N/NC(=O)Cn2nc(C)c([N+](=O)[O-])c2C)cc1	-9%	12µM*	?	-7%	0
Cc1ccc2ncc(C(=O)N3CCN(c4ccccc4F)CC3)c(=O)n2c1	.	0%	-6%	.	.
O=C(COC(=O)c1ccc[nH]c1=O)NCC1CCCO1 (stereo unspecified)	0%[9.24 µM]	-6%	-37%	11%	-14
COc1ccc(Nc2nc(C)nc3sc4c(c23)CCC4)cc1O	-13%	15µM*	13µM*	?	50
Cc1ccc(SC(C)C(=O)Nc2ccc(S(=O)(=O)N3CCOCC3)cc2)cc1 (stereo unspecified)	7%	?	16µM*	12%	1
COc1ccc(N(CC(=O)NCCSC2CCCCC2)S(=O)(=O)c2ccc(C)cc2)cc1	3%	-88%	23µM*	5%	-4
SMILES	HT1080 IDH1KD tx	DT40 TDP1 CPT	TDP1 cell noCPT	HT1080NT lethal	IL1B secr inh
CCN(Cc1ccccc1)C(=O)c1oc2ccc(C)cc2c1C	-1%	-1%	?	2%	-4
CCOC(=O)c1c(C)[nH]c(C(=O)OCC(=O)Nc2cc(C)nn2-c2ccccc2)c1C	0%	?	18µM*	2%	-11
CSc1ccc(-c2sc(Nc3cccc4ccccc34)n[n+]2-c2ccccc2)cc1	-14%	?	?	-28%	-17
Cc1ccc(-c2noc(-c3nnn(CC(=O)Nc4cc(Cl)ccc4C)c3N)n2)cc1	.	20%	1%	.	.
COc1ccc(CNc2ncncc2-c2ccoc2)c(OC)c1	.	23µM*	?	.	.
CC(C)(C)c1ccc(C(=O)NC2(C(F)(F)F)NC(=O)N(CCc3ccccc3)C2=O)cc1 (stereo unspecified)	.	21µM*	23µM*	.	.
C=CC(=O)N1C/C=C\C(c2ccc(OC)cc2)N(Cc2ccc(F)cc2)C(=O)C1 (stereo unspecified)	-3%	?	-21%	-8%	-61*
CC(C)C(NS(=O)(=O)c1cccc(C(F)(F)F)c1)C(=O)NCc1cccs1 (stereo unspecified)	3%	1%	?	2%	10
CCn1c2c(c(=O)n3ncc(C(=O)Nc4ccc(OC(F)(F)F)cc4)c13)CN(Cc1ccc(OC)cc1)CC2	.	?	23µM*	.	.
Cc1ccc(-c2nnc(Nc3ccc(C(=O)N(C)C)cc3)c3ccccc23)cc1S(=O)(=O)NC(C)(C)CO	-5%	?	-29%	-20%	28
C/C(=N\Nc1cccc([N+](=O)[O-])c1)c1cc(F)ccc1O	-13%	?	13µM*	-11%	-10
COc1cc(/C=C2\C(=O)N(c3ccccc3)N=C2C)ccc1Oc1ccc([N+](=O)[O-])cc1[N+](=O)[O-]	?	16µM*	18µM*	-27%	?
CC(C)[C@@H]1CN=C(N)N1C[C@@H]1CCCN1C[C@H](C)N1C[C@@H](Cc2ccccc2)N(CCc2ccc(Cl)c(Cl)c2)C1=N	0%	?	?	-4%	-75*
CC(C)(C)c1ccc(S(=O)(=O)Nc2cccc(C3OCCCO3)c2)cc1	-8%	15µM*	15µM*	-2%	0
Cc1ccc(OCC(=O)Nc2ccc3nc(SCC(=O)N4CCCC4)sc3c2)cc1C	.	-95%	23µM*	.	.
CC(C)Sc1nc(N2CCOCC2)c2c(c1C#N)CC(C)(C)N(C)C2	-5%	18µM*	16µM*	0%	10
CC(C)Cn1c(N)c(/C=N/NC(=O)c2ccc(Cl)cc2)c(=O)n(C)c1=O	-11%	3%	0%	-2%	4
